# About 2,000 (36%) of roughly 5,500 compounds were called active. Inconclusive results (about 18%) are left out. The list shows a part of the results. Unmarked numbers belong to inactive results. No stated cut-off is given here; in the data, active means normalized growth mostly below about 0.91 (no sharp cut-off); inconclusive means no clear call, values can overlap the other calls; inactive means mostly above about 0.92.
# Assay: chemical genetic growth profiling, strain panel (AID 1159580);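 further: tested at 20 µM; growth read once vehicle control cultures reached saturation at 30 °C; 1 = growth at the plate median or of vehicle wells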
# Settings: growth OD
smiles,measurement,setting,value
COC(=O)c1c(C)c2c(c(C)c1OC)OC(=O)c1c(C)c(Cl)c(OC)c(Cl)c1O2,normalized growth,"S. cerevisiae deletion strains, locus YBR021W, strain FUR4, stronger effect = lower value",0.99
same,normalized growth,"S. cerevisiae deletion strains, locus YBR229C, strain ROT2, stronger effect = lower value",1.01
same,normalized growth,"S. cerevisiae deletion strains, locus YCL029C, strain bik1, stronger effect = lower value",1.02
same,normalized growth,"S. cerevisiae deletion strains, locus YDL035C, strain GPR1, stronger effect = lower value",1.03
same,normalized growth,"S. cerevisiae deletion strains, locus YDL074C, strain BRE1, stronger effect = lower value",1.04
same,normalized growth,"S. cerevisiae deletion strains, locus YDL101C, strain DUN1, stronger effect = lower value",1.02
same,normalized growth,"S. cerevisiae deletion strains, locus YDL134C, strain PPH21, stronger effect = lower value",1.01
same,normalized growth,"S. cerevisiae deletion strains, locus YDL185W, strain tfp1, stronger effect = lower value",1.01
same,normalized growth,"S. cerevisiae deletion strains, locus YDL192W, strain arf1, stronger effect = lower value",1.02
same,normalized growth,"S. cerevisiae deletion strains, locus YDR101C, strain arx1, stronger effect = lower value",1
same,normalized growth,"S. cerevisiae deletion strains, locus YDR150W, strain NUM1, stronger effect = lower value",1.02
same,normalized growth,"S. cerevisiae deletion strains, locus YDR162C, strain NBP2, stronger effect = lower value",1.03
same,normalized growth,"S. cerevisiae deletion strains, locus YDR318W, strain mcm21, stronger effect = lower value",1.02
same,normalized growth,"S. cerevisiae deletion strains, locus YDR388W, stronger effect = lower value",1.02
same,normalized growth,"S. cerevisiae deletion strains, locus YDR502C, strain sam2, stronger effect = lower value",1.03
same,normalized growth,"S. cerevisiae deletion strains, locus YEL061C, strain CIN8, stronger effect = lower value",1.01
same,normalized growth,"S. cerevisiae deletion strains, locus YER110C, stronger effect = lower value",1.02
same,normalized growth,"S. cerevisiae deletion strains, locus YER155C, strain BEM2, stronger effect = lower value",0.998
same,normalized growth,"S. cerevisiae deletion strains, locus YER167W, strain BCK2, stronger effect = lower value",1.03
same,normalized growth,"S. cerevisiae deletion strains, locus YGL078C, strain dbp3, stronger effect = lower value",1.01
same,normalized growth,"S. cerevisiae deletion strains, locus YGL086W, strain mad1, stronger effect = lower value",1.03
same,normalized growth,"S. cerevisiae deletion strains, locus YGL248W, strain PDE1, stronger effect = lower value",1.01
same,normalized growth,"S. cerevisiae deletion strains, locus YGR135W, strain pre9, stronger effect = lower value",1.03
same,normalized growth,"S. cerevisiae deletion strains, locus YGR229C, strain SMI1, stronger effect = lower value",1.06
same,normalized growth,"S. cerevisiae deletion strains, locus YGR252W, strain gcn5, stronger effect = lower value",1.01
same,normalized growth,"S. cerevisiae deletion strains, locus YHR030C, strain SLT2, stronger effect = lower value",1.02
same,normalized growth,"S. cerevisiae deletion strains, locus YHR079C, strain IRE1 (second series), stronger effect = lower value",1.01
same,normalized growth,"S. cerevisiae deletion strains, locus YHR094C, strain hxt1, stronger effect = lower value",1.02
same,normalized growth,"S. cerevisiae deletion strains, locus YHR129C, strain ARP1, stronger effect = lower value",1.01
same,normalized growth,"S. cerevisiae deletion strains, locus YHR200W, strain rpn10, stronger effect = lower value",1.02
same,normalized growth,"S. cerevisiae deletion strains, locus YIL066C, strain RNR3, stronger effect = lower value",1.04
same,normalized growth,"S. cerevisiae deletion strains, locus YIL073C, strain SPO22, stronger effect = lower value",1.09
same,normalized growth,"S. cerevisiae deletion strains, locus YIL125W, strain kgd1, stronger effect = lower value",1.01
same,normalized growth,"S. cerevisiae deletion strains, locus YIR030C, strain dcg1, stronger effect = lower value",1.01
same,normalized growth,"S. cerevisiae deletion strains, locus YJL095W, strain BCK1, stronger effect = lower value",1.04
same,normalized growth,"S. cerevisiae deletion strains, locus YJL134W, strain LCB3, stronger effect = lower value",1.01
same,normalized growth,"S. cerevisiae deletion strains, locus YJL168C, strain set2, stronger effect = lower value",1.02
same,normalized growth,"S. cerevisiae deletion strains, locus YJL187C, strain SWE1 (second series), stronger effect = lower value",1.03
same,normalized growth,"S. cerevisiae deletion strains, locus YJR043C, strain POL32, stronger effect = lower value",1.03
same,normalized growth,"S. cerevisiae deletion strains, locus YKL009W, strain mrt4, stronger effect = lower value",1.37 [resistant] (active)
same,normalized growth,"S. cerevisiae deletion strains, locus YKL068W, stronger effect = lower value",1.04
same,normalized growth,"S. cerevisiae deletion strains, locus YKL085W, strain MDH1 (second series), stronger effect = lower value",1.23 [resistant] (active)
same,normalized growth,"S. cerevisiae deletion strains, locus YKL085W, strain MDH1, stronger effect = lower value",1.23 [resistant] (active)
same,normalized growth,"S. cerevisiae deletion strains, locus YKR001C, strain vps1, stronger effect = lower value",1.01
same,normalized growth,"S. cerevisiae deletion strains, locus YLR039C, strain RIC1, stronger effect = lower value",1.06
same,normalized growth,"S. cerevisiae deletion strains, locus YLR058C, strain SHM2, stronger effect = lower value",1.02
same,normalized growth,"S. cerevisiae deletion strains, locus YLR102C, strain apc9, stronger effect = lower value",1.01
same,normalized growth,"S. cerevisiae deletion strains, locus YLR262C, strain YPT6, stronger effect = lower value",1.07
same,normalized growth,"S. cerevisiae deletion strains, locus YLR268W, strain sec22, stronger effect = lower value",1.02
same,normalized growth,"S. cerevisiae deletion strains, locus YLR330W, strain CHS5, stronger effect = lower value",1.02
same,normalized growth,"S. cerevisiae deletion strains, locus YLR342W, strain FKS1 (second series), stronger effect = lower value",1.05
same,normalized growth,"S. cerevisiae deletion strains, locus YLR371W, strain rom2, stronger effect = lower value",1.01
same,normalized growth,"S. cerevisiae deletion strains, locus YLR418C, strain cdc73, stronger effect = lower value",1.03
same,normalized growth,"S. cerevisiae deletion strains, locus YML016C, strain PPZ1, stronger effect = lower value",1.01
same,normalized growth,"S. cerevisiae deletion strains, locus YML032C, strain rad52, stronger effect = lower value",1.01
same,normalized growth,"S. cerevisiae deletion strains, locus YML124C, strain tub3, stronger effect = lower value",1.04
same,normalized growth,"S. cerevisiae deletion strains, locus YMR078C, strain ctf18, stronger effect = lower value",1.01
same,normalized growth,"S. cerevisiae deletion strains, locus YMR223W, strain ubp8, stronger effect = lower value",1.02
same,normalized growth,"S. cerevisiae deletion strains, locus YMR307W, strain GAS1, stronger effect = lower value",1.04
same,normalized growth,"S. cerevisiae deletion strains, locus YNL067W, strain RPL9B, stronger effect = lower value",1.02
same,normalized growth,"S. cerevisiae deletion strains, locus YNL128W, strain TEP1, stronger effect = lower value",1.04
same,normalized growth,"S. cerevisiae deletion strains, locus YNL233W, strain BNI4, stronger effect = lower value",1.02
same,normalized growth,"S. cerevisiae deletion strains, locus YNL250W, strain rad50, stronger effect = lower value",1.04
same,normalized growth,"S. cerevisiae deletion strains, locus YNL271C, strain bni1, stronger effect = lower value",1.02
same,normalized growth,"S. cerevisiae deletion strains, locus YNL298W, strain CLA4, stronger effect = lower value",1.02
same,normalized growth,"S. cerevisiae deletion strains, locus YNL307C, strain MCK1, stronger effect = lower value",1.01
same,normalized growth,"S. cerevisiae deletion strains, locus YNL322C, strain KRE1, stronger effect = lower value",1.02
same,normalized growth,"S. cerevisiae deletion strains, locus YNR052C, strain pop2, stronger effect = lower value",1.02
same,normalized growth,"S. cerevisiae deletion strains, locus YOL012C, strain htz1",0.795
same,normalized growth,"S. cerevisiae deletion strains, locus YOL147C, strain pex11, stronger effect = lower value",1.01
same,normalized growth,"S. cerevisiae deletion strains, locus YOR061W, strain CKA2, stronger effect = lower value",1.01
same,normalized growth,"S. cerevisiae deletion strains, locus YOR069W, strain VPS5, stronger effect = lower value",1.01
same,normalized growth,"S. cerevisiae deletion strains, locus YOR136W, strain idh2, stronger effect = lower value",1.02
same,normalized growth,"S. cerevisiae deletion strains, locus YOR144C, strain elg1, stronger effect = lower value",1.01
same,normalized growth,"S. cerevisiae deletion strains, locus YOR184W, strain ser1, stronger effect = lower value",1.02
same,normalized growth,"S. cerevisiae deletion strains, locus YOR316C, strain cot1, stronger effect = lower value",1.02
same,normalized growth,"S. cerevisiae deletion strains, locus YPL055C, strain LGE1, stronger effect = lower value",1.04
same,normalized growth,"S. cerevisiae deletion strains, locus YPR119W, strain clb2, stronger effect = lower value",1.01
same,normalized growth,"S. cerevisiae deletion strains, locus YPR141C, strain kar3, stronger effect = lower value",1.02
same,normalized growth,"S. cerevisiae deletion strains, locus YPR163C, strain tif3, stronger effect = lower value",1.01
same,normalized growth,"S. cerevisiae deletion strains, locus YPR167C, strain met16, stronger effect = lower value",1.02
same,normalized growth,"S. cerevisiae deletion strains, strain wtn01, stronger effect = lower value",1.01
same,normalized growth,"S. cerevisiae strains, strain wild type, stronger effect = lower value",1.02
